{
  "source": "PubChem BioAssay (NCATS)",
  "note": "Records with an inconclusive call do not appear. Active and inactive are the calls of the source. Calls follow the shape of the dose curve; as a rule, active = well fitted inhibition curve with a large enough effect; inconclusive = small, poorly fitted or top-dose-only effect; inactive = flat fitted curve, though single readings scatter. % is scaled to controls: 0 for no effect and ±100 for the full control effect.",
  "data": [
    {"test": "qHTS to identify inhibitors of the type 1 interferon - major histocompatibility complex class I in skeletal muscle: primary screen against the NCATS Pharmaceutical Collection (AID 1347407)", "details": "human skeletal muscle cells, IFN-b-induced MHC-I HiBiT luminescence, 24 h; series mostly up to 45.9 µM; activity change, negative = inhibition: at the top concentration", "source_text": "Assay Submitter (PI): Travis B. Kinder Ph.D. & James Inglese Ph.D.\nAssay Development and Screening Technology Laboratory (ADST)\nNational Center for Advancing Translational Sciences (NCATS), Rockville, MD\nNational Institute of Health (NIH), Bethesda, Maryland\nIdiopathic inflammatory myopathies, collectively referred to as myositis, are a group of rare autoimmune diseases characterized by skeletal muscle inflammation, weakness, and usually accompanied by systemic pathologies of the skin, lungs, or vasculature. Current immunosuppressive therapies and glucocorticoids are often not curative and are accompanied by harsh side effects, especially in children with juvenile myositis. We initiated a drug repurposing and development program to identify more targeted, less toxic therapeutics to treat myositis. Although its cause is not known, muscle from a subset of patients have an abundance of the inflammatory type 1 interferon (IFN) and a down-stream product major histocompatibility complex class I (MHC class I), which are both thought to contribute to damage and weakness. We conducted quantitative high throughput screening on 6,576 compounds (4,679 unique) through a series of cell-based assays to identify those that inhibit the IFN-stimulated expression of MHC class I in muscle precursor cells (myoblasts). The compound identification and evaluation strategy utilized a primary screen with reporter-tagged MHC class I in genome-engineered myoblasts, ATP content counter screen for viability, HLA-ABC immunofluorescence secondary screen, and HLA-B RT-qPCR tertiary screen.\nThe primary screen utilized CRISPR/Cas9 genome-engineering of immortalized human myoblasts, C25cl48, where a pro-luminescent reporter HiBit was fused to the C-terminus of endogenous MHC class I allele HLA-B*08:01 (HLA-B HiBit myoblasts). HiBit is an 11 amino acid fragment of NanoLuc luminescent reporter (Promega Corporation), and when complexed to the larger LgBit fragment, the reconstituted enzyme produces light in the presence of furimazine substrate (Schwinn et al., 2018). Briefly, HLA-B HiBit myoblasts were plated into 1536-well plates, treated with 4.0 ng/ml human IFN-beta and 2,816 compounds from the NCATS Pharmaceutical Collection (NPC) that contains all drugs approved in the US, EU, and Japan (Huang et al., 2011) in an 8-point, 1:5 titration with a high final concentration of 46 uM. After 24 hrs of treatment, cells were assayed by Nano-Glo HiBiT Lytic Detection System (Promega) and luminescence measured by a ViewLux 1430 Ultra HTS (Perkin Elmer).\nHuang R, Southall N, Wang Y, Yasgar A, Shinn P, Jadhav A, Nguyen D-T, Austin CP. 2011. The NCGC pharmaceutical collection: a comprehensive resource of clinically approved drugs enabling repurposing and chemical genomics. Sci Transl Med 3:80ps16. doi:10.1126/scitranslmed.3001862\nSchwinn MK, Machleidt T, Zimmerman K, Eggers CT, Dixon AS, Hurst R, Hall MP, Encell LP, Binkowski BF, Wood K V. 2018. CRISPR-Mediated Tagging of Endogenous Proteins with a Luminescent Peptide. ACS Chem Biol 13:467-474. doi:10.1021/acschembio.7b00549\nPROTOCOL TABLE (as described by Inglese et al., 2007)\nSEQUENCE No. (e.g., 1, 2, 3, etc.); […] (e.g., Cells, Incubation, Reagent, etc.); VALUE; DESCRIPTION\n1a; Cells; 5 uL; Use a Multidrop Combi (Thermo Scientific) to seed 350 cells/well into nine Greiner 1536 well white/solid bottom, high base, TC plates in 5 ul/well of iHSKM growth medium (GM) without dexamethasone into columns 1+2. Add metal lids with gas-exchange holes\n1b; Cells; 5 uL; Use a Multidrop Combi (Thermo Scientific) to seed 350 cells/well into nine Greiner 1536 well white/solid bottom, high base, TC plates in 5 ul/well of iHSKM GM without dexamethasone + 4 ng/ml IFN-b into columns 3 - 48. Add metal lids with gas-exchange holes\n2; Incubate; 1 hr; Incubate at 37 C, 5% CO2, 95% RH\n[…]", "values": [
      {"smiles": "Cc1cc2nc3c(=O)[nH]c(=O)nc-3n(C[C@H](O)[C@H](O)[C@H](O)CO)c2cc1C", "activity change, negative = inhibition": "5.26% [at 19 µM] (inactive)"},
      {"smiles": "O=c1[nH]c(=O)c2[nH]c(=O)[nH]c2[nH]1", "activity change, negative = inhibition": "-11.3% [at 9.18 µM] (inactive)"},
      {"smiles": "CC(=O)OCC(=O)[C@@]1(O)CC[C@H]2[C@@H]3CCC4=CC(=O)CC[C@]4(C)[C@H]3C(=O)C[C@@]21C", "activity change, negative = inhibition": "-18.4% (inactive)"},
      {"smiles": "COc1ccc2cc1Oc1cc3c(cc1OC)CC[N+](C)(C)[C@H]3Cc1ccc(cc1)Oc1c(OC)c(OC)cc3c1[C@@H](C2)[N+](C)(C)CC3", "activity change, negative = inhibition": "4.91% (inactive)"},
      {"smiles": "CC1(C)CO[C@@H](CC(=O)O)CN1", "activity change, negative = inhibition": "-3% (inactive)"},
      {"smiles": "O=C1N=C(O)CN1/N=C/c1ccc(-c2ccc([N+](=O)[O-])cc2)o1", "activity change, negative = inhibition": "2.69% (inactive)"},
      {"smiles": "CCN(CC)CCSC(=O)C(c1ccccc1)c1ccccc1", "activity change, negative = inhibition": "-1.26% (inactive)"},
      {"smiles": "CN1[C@@H]2CC[C@H]1CC(OC(=O)C(O)c1ccccc1)C2", "note": "(stereo not given in full)", "activity change, negative = inhibition": "5.2% (inactive)"},
      {"smiles": "O=c1cc(CO)occ1O", "activity change, negative = inhibition": "5.1% (inactive)"},
      {"smiles": "C=Cc1c(C)c2cc3[nH]c(cc4nc(cc5nc(cc1[nH]2)C(C)=C5CCC(=O)O)C(CCC(=O)O)=C4C)c(C)c3C=C", "activity change, negative = inhibition": "18.1% (inactive)"},
      {"smiles": "CS(=O)(=O)c1ccc([C@@H](O)[C@@H](CF)NC(=O)C(Cl)Cl)cc1", "activity change, negative = inhibition": "3.18% (inactive)"},
      {"smiles": "COc1ccc2[nH]c(S(=O)Cc3ncc(C)c(OC)c3C)nc2n1", "note": "(stereo not given)", "activity change, negative = inhibition": "16% (inactive)"},
      {"smiles": "c1ccc2c(CC3=NCCN3)cccc2c1", "activity change, negative = inhibition": "-5.16% (inactive)"},
      {"smiles": "Nc1ncnc2c1ncn2[C@@H]1O[C@H](CO)[C@@H](O)[C@H]1O", "activity change, negative = inhibition": "-5.83% (inactive)"},
      {"smiles": "Cn1cc[nH]c1=S", "activity change, negative = inhibition": "28.1% (inactive)"},
      {"smiles": "C[C@H](NC(CCc1ccccc1)C(=O)O)C(=O)N1CCC[C@H]1C(=O)O", "note": "(stereo not given in full)", "activity change, negative = inhibition": "0.0197% (inactive)"},
      {"smiles": "CCN(CC)C(C)CN1c2ccccc2Sc2ccccc21", "note": "(stereo not given)", "activity change, negative = inhibition": "-9.51% (inactive)"},
      {"smiles": "C[C@@H]1CN(c2c(F)c(F)c3c(=O)c(C(=O)O)cn(C4CC4)c3c2F)C[C@H](C)N1", "activity change, negative = inhibition": "-3.67% [at 19 µM] (inactive)"},
      {"smiles": "C[C@](N)(Cc1ccc(O)cc1)C(=O)O", "activity change, negative = inhibition": "-0.196% [at 3.83 µM] (inactive)"},
      {"smiles": "CCN(CC)CCNC(=O)c1cc(Cl)c(N)cc1OC", "activity change, negative = inhibition": "-11.2% (inactive)"},
      {"smiles": "CCC(=O)c1ccc(O)cc1", "activity change, negative = inhibition": "0.873% (inactive)"},
      {"smiles": "O=Cc1ccccc1C=O", "activity change, negative = inhibition": "10.7% (inactive)"},
      {"smiles": "CCOc1ccc2ccccc2c1C(=O)N[C@@H]1C(=O)N2[C@@H]1SC(C)(C)[C@@H]2C(=O)O", "activity change, negative = inhibition": "-0.46% (inactive)"},
      {"smiles": "CC(=O)Nc1ccc(/C=N/NC(N)=S)cc1", "activity change, negative = inhibition": "-16.6% (inactive)"},
      {"smiles": "CCN(CC)CCCC(C)Nc1c2ccc(Cl)cc2nc2ccc(OC)cc12", "note": "(stereo not given)", "activity change, negative = inhibition": "4.28% (inactive)"},
      {"smiles": "Nc1ccc(S(=O)(=O)Nc2nccs2)cc1", "activity change, negative = inhibition": "-4.94% (inactive)"},
      {"smiles": "NCCNCCNCCNCCN", "activity change, negative = inhibition": "0.364% [at 9.18 µM] (inactive)"},
      {"smiles": "CC(C)(C)C(=O)C(Oc1ccc(Cl)cc1)n1ccnc1", "note": "(stereo not given)", "activity change, negative = inhibition": "9.7% (inactive)"},
      {"smiles": "C[C@H]1O[C@H](O[C@H]2[C@H](O)[C@@H](O)[C@@H](O[C@H]3[C@H](O)[C@@H](O)[C@H](O)O[C@@H]3CO)O[C@@H]2CO)[C@H](O)[C@@H](O)[C@@H]1N[C@H]1C=C(CO)[C@@H](O)[C@H](O)[C@H]1O", "activity change, negative = inhibition": "4.45% (inactive)"},
      {"smiles": "CC12CCC(CC1)C(C)(C)O2", "activity change, negative = inhibition": "-0.113% (inactive)"},
      {"smiles": "O=c1[nH]cnc2c1ncn2[C@@H]1O[C@H](CO)[C@@H](O)[C@H]1O", "activity change, negative = inhibition": "-4.59% (inactive)"},
      {"smiles": "CN1[C@@H]2CC(OC(=O)[C@H](CO)c3ccccc3)C[C@H]1[C@@H]1O[C@@H]12", "note": "(stereo not given in full)", "activity change, negative = inhibition": "-1.57% (inactive)"},
      {"smiles": "CC1(C)[C@@H]2CC[C@@]1(C)C(=O)C2", "activity change, negative = inhibition": "5.21% (inactive)"},
      {"smiles": "O=C1c2c(O)cccc2Cc2cccc(O)c21", "activity change, negative = inhibition": "19.8% (inactive)"},
      {"smiles": "CC1=C(CC(=O)O)c2cc(F)ccc2/C1=C\\c1ccc(S(C)=O)cc1", "note": "(stereo not given)", "activity change, negative = inhibition": "7.51% (inactive)"},
      {"smiles": "Nc1ccc(S(=O)(=O)Nc2ccccc2)cc1", "activity change, negative = inhibition": "-13.6% (inactive)"},
      {"smiles": "CN(C)CCOC(C)(c1ccccc1)c1ccccn1", "note": "(stereo not given)", "activity change, negative = inhibition": "-12.4% (inactive)"},
      {"smiles": "CC(=O)c1ccc2c(c1)N(CCCN(C)C)c1ccccc1S2", "activity change, negative = inhibition": "-27.8% (inactive)"},
      {"smiles": "CN1CCC[C@@H]1Cc1c[nH]c2ccc(CCS(=O)(=O)c3ccccc3)cc12", "activity change, negative = inhibition": "1.22% (inactive)"},
      {"smiles": "CN(C)CCCO[C@@H]1[C@H]2OC(C)(C)O[C@H]2O[C@@H]1C(O)CO", "note": "(stereo not given in full)", "activity change, negative = inhibition": "-12.9% (inactive)"}
    ]}
  ]
}
